# Hits are enriched below; roughly 2.6% of the tested compounds scored in any of these assays.
# PABP1 MLLE inh: blocks PAM2 peptide binding to the PABP1 MLLE domain; 0.36% of 360,000 active; GST-MLLE / FITC-PAM2 fluorescence polarization; inhibition, % at 20 µM; P11940; AID 588489; in the data active = inhibition above about 35%, passing the limit was not always enough
# PABP polyA inh: blocks human PABP binding to poly(A) RNA. P11940. 1% of 290,000 active. calls only at 35 µM. fluorescence polarization. AID 2014;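 note: calls also rest on retests at 20 µM and on dose response follow-up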
# PHOSPHO1 block: inhibitors of human PHOSPHO1 phosphatase | recombinant PHOSPHO1, absorbance phosphatase assay | inhibition, % at 13.3 µM | 1.1% of 290,000 active | AID 1565; in the data active = inhibition above about 60%
# Target sequence (Q8TCT1 whole entry, looked up): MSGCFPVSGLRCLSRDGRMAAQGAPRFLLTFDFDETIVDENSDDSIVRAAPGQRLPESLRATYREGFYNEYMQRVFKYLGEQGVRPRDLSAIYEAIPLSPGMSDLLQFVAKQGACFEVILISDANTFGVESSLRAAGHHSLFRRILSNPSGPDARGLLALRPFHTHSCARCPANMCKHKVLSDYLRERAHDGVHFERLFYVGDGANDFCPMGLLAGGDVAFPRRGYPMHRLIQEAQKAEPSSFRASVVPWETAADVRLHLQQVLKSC
# A3A deaminase: human APOBEC3A DNA deaminase inhibition | recombinant A3A, FAM/TAMRA ssDNA deamination fluorescence | inhibition, % at 20 µM | 0.41% of 330,000 active;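 active = at least 40% inhibition at 20 µM here, with at most 30% in a related deaminase screen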
# Target sequence (P31941 whole entry, looked up): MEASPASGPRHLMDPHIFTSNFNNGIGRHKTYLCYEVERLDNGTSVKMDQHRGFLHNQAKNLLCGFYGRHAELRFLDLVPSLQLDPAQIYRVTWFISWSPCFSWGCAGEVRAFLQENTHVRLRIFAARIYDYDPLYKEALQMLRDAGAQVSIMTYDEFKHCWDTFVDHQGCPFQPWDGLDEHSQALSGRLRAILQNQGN
# A3G deaminase: inhibitors of human APOBEC3G DNA deaminase. 0.28% of 330,000 active. inhibition, % at 20 µM. AID 493012. recombinant A3G, ssDNA deamination FAM/TAMRA fluorescence. Q9HC16;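 active = inhibition of at least 40% at 20 µM, with no more than 30% in the related APOBEC3A deaminase screen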
# eIF4H FP inh: inhibitors of RNA binding by human eIF4H; 0.94% of 290,000 active; inhibition, % at 35 µM; eIF4H fluorescence polarization binding assay; Q15056; AID 2012;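 note: calls also rest on retests at 20 µM and on dose response follow-up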
# Numbers stand for hits; - = inactive; ? = inconclusive; . = no result shown; + = active, no number. Unless noted, the rule behind the calls is not given here.
SMILES,PABP1 MLLE inh,PABP polyA inh,PHOSPHO1 block,A3A deaminase,A3G deaminase,eIF4H FP inh
COc1ccc2c(c1)CC/C(=C/c1ccncc1)C2=O,-,-,-,-,-,-
COc1ccc(CNC(=O)COC(=O)c2ccc(OCc3c(C)noc3C)cc2)cc1OC,-,-,-,-,-,90
CCOc1ccccc1N(C(=O)c1snc(C(N)=O)c1N)C(C(=O)NC1CCCC1)c1cccs1 (centres undefined),59.2,-,-,-,-,-
Cc1ccc(S(=O)(=O)Nc2ccc(O)c(Sc3ncn[nH]3)c2)cc1,-,-,-,-,-,-
CC(C)Cc1nnc(NC(=O)Cc2cccs2)s1,-,+,-,-,-,74
CCOCC(=O)Nc1cc(C)on1,-,-,-,-,-,-
CN(CCC(=O)c1ccccc1)CCC(=O)c1ccccc1,43.9,-,-,-,-,-
COc1ccc(C(=O)CC(=O)c2ccc(OC)cc2)cc1,-,-,.,-,-,-
O=C(Cn1c(=S)[nH]c2ccccc21)c1ccccc1,-,-,-,-,-,-
Cc1ccc(O)c(C(=O)c2cc(C#N)c3nc4ccccc4n3c2)c1,-,-,-,-,-,-
Cc1ccc(NC(=S)NC(=O)C2CC2)c(C)c1,-,-,-,-,-,-
CCn1c(C)c(Br)c(=O)c(C(=O)OC)c1-c1ccc(Cl)cc1,-,-,.,-,-,-
O=C(CCS(=O)(=O)c1cccs1)N1CCCC1,-,-,64,-,-,-
COc1ccc2c(c1)c(=O)oc1cc(OCC(=O)N3CCCC(C)C3)ccc12 (centres undefined),-,-,-,-,-,-
Cc1cc(Cl)c(OCCCN(C)C)c(Br)c1,-,-,62.7,-,-,-
C=CCn1c(SCc2nc3sc(C(=O)O)c(C)c3c(=O)[nH]2)nnc1-c1ccc(F)cc1,-,-,-,-,-,-
COc1cccc(-n2c(CNC(=O)OC(C)(C)C)n[nH]c2=S)c1,-,-,84,-,-,-
CN(CC(=O)Nc1ccc(F)c(F)c1F)C(=O)C1=COCCO1,-,-,-,-,-,-
CCN(CC)C(=O)CC(c1cc(OC)c(OC)c(OC)c1)c1c(OC)cc(OC)c2c(-c3ccccc3)cc(=O)oc12 (centres undefined),-,+,-,-,-,103
O=C1COc2ccc(N3C(=O)C=CC3=O)cc2N1,.,-,-,-,48.7,-
CC(CNc1ccccc1O)C(=O)O (centres undefined),76.0,-,-,-,-,-
Cc1nc(-c2ccncc2)sc1C(=O)Nc1ccc(Br)cc1,-,-,-,-,-,-
COc1cc2c(c(OCC(=O)NC(C)C)c1)C(=O)O[C@@H](C)CCCC(=O)CCCCC2,51.7,-,.,-,-,-
CC1CCN(Cc2c(C(=O)N/N=C/c3ccc(OC(C)C)cc3)nnn2-c2nonc2N)CC1,-,-,-,-,-,-
O=c1ccsn1Cc1ccccc1,-,-,-,-,-,-
SMILES,PABP1 MLLE inh,PABP polyA inh,PHOSPHO1 block,A3A deaminase,A3G deaminase,eIF4H FP inh
N#Cc1c(N)n[nH]c1-c1cc2c([nH]1)CCCC2,-,-,-,-,-,-
O[C@H]1CN(CC2CCCCC2)[C@@H](c2ccccc2)C[C@@H]1n1cc(C2CC2)nn1,-,.,.,.,.,.
COCCn1c(C)cc(C(=O)CSc2nncn2-c2ccccc2)c1C,-,-,95,-,-,-
Cc1ccc2nc(/C(C#N)=C\c3ccc(N4CCOCC4)o3)[nH]c2c1,-,-,-,-,-,-
CN(C)/C=C1\C(=O)N(c2ccc(Cl)c(Cl)c2)CS1(=O)=O,-,-,-,-,-,-
Cc1ccc(O)c(NC(=O)C2CC(c3cccc(Br)c3)=NO2)c1 (centres undefined),-,-,-,-,-,-
CCCCCCn1c(CN2CCN(CCO)CC2)nc2c1c(=O)n(C)c(=O)n2C,-,+,-,-,-,-
O=C(N/N=C/c1ccc([N+](=O)[O-])o1)c1sc2ccccc2c1Cl,-,-,-,-,-,72
C/C(=N\Nc1ccc(C(F)(F)F)cn1)c1ccncc1,-,+,-,-,-,+
CCn1c(C)c(C(C)=O)c(N2CCN(C(c3ccccc3)c3ccccc3)CC2)nc1=S,-,-,-,-,-,-
Cc1cc(C)c2c(=O)n(CC(=O)NCCCN3CCOCC3)sc2n1,-,-,-,-,54,-
CCOc1ccc(NC(=O)c2c(N)n(C)c(=O)[nH]c2=O)cc1,-,.,.,-,-,.
O=C(CSc1nccn1-c1ccc(F)cc1)NCc1ccc2c(c1)OCO2,-,-,64.7,-,-,-
OC(CCN1CCC2(CC1)OCCO2)C(F)(F)F (centres undefined),-,-,-,-,-,-
COc1ccccc1-c1nn2c(-c3ccco3)nnc2s1,-,-,-,-,-,59
Fc1ccc(-n2[nH]nnc2=S)cc1N1CCCC1,-,-,78,-,-,-
Cc1ccnc(NS(=O)(=O)c2ccc(NC(=O)Cc3ccc(F)cc3)cc2)n1,-,-,.,-,-,-
Cn1cnnc1SCC(=O)N1CCN(C(=O)c2ccco2)CC1,-,-,-,-,-,-
COc1ccc(/C=C2/SC(c3ccc(C)cc3)=NC2=O)cc1OC,-,?,74,-,-,?
CCCc1nnc(NC(=O)Cn2c(=O)oc3cc(Br)ccc32)s1,-,-,100,-,-,-
O=C(c1ccc(F)cc1)c1c[nH]c(C(=O)NCCCN2CCOCC2)c1,-,-,-,-,-,-
Cc1c(C)n(O)c2ccc3nonc3c12,-,-,-,-,-,-
O=Cc1cccc(OC(=O)/C=C/c2ccco2)c1,-,+,-,-,-,89.4
Clc1ccccc1C1=Nn2c(nnc2-c2ccncc2)SC1,-,-,-,.,.,-
COCCn1nnnc1CN(CCc1ccccc1)Cc1cc2ccc(C)cc2[nH]c1=O,-,-,66,-,-,-
Cc1[nH]c2ccccc2c1C1=NNC(=Nc2ccc(F)cc2)SC1,-,+,-,-,-,+
COc1ccc(OC)c(NC(=O)CSC2=NCCS2)c1,40,-,-,-,-,-
N#C/C(=C/c1ccc(N2CCCCCC2)o1)c1ccc(Cl)cc1,-,-,-,-,-,-

# Bioassay records deposited in PubChem by Sanford-Burnham Center for Chemical Genomics.
